Most compounds without a hit are left out; they make up all but 3.5% or so of the library.
MITF primary = inhibitors of human MITF; actives 0.91% (n = 650,000); AID 1259374; AlphaScreen MITF homodimerization, bead proximity signal; inhibition, % at 2.6 µM; in the data active = inhibition above about 50%
TEAD-YAP inh = TEAD-YAP interaction inhibition; HEK-TIYL cells, TEAD-Gal4/YAP UAS-luciferase luminescence; inhibition, % at 9.12 µM; actives 1.4% (n = 640,000); in the data active = inhibition above about 32%
FBW7 activator = human FBW7 E3 ligase activation, primary screen. Q969H0. AlphaScreen FBW7–phospho-cyclin E peptide binding, activator screen. normalized activity (activation), % at 26.1 µM. actives 0.13% (n = 650,000); in the data active = normalized activity above about 1.9%;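 note: purified mutant Fbw7 with reduced substrate affinity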
GPR151 activ = human GPR151 activation; Q8TDV0; PathHunter beta-arrestin GPR151 cells, luminescence; activation, % at 11.2 µM; actives 1% (n = 650,000); in the data active = activation above about 4.9%
Target sequence (Q8TDV0 whole entry, looked up): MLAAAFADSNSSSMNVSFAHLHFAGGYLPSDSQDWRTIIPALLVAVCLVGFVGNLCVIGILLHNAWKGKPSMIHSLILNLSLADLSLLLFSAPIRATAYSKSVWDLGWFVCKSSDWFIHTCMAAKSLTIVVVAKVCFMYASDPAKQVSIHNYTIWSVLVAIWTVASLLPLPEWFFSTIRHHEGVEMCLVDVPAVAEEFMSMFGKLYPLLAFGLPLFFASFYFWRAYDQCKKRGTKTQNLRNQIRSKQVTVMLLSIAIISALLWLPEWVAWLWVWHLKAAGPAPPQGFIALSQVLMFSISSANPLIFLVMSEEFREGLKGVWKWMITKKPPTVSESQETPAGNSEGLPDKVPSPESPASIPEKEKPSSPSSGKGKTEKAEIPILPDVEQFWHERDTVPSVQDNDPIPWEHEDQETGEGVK
Each line names hits and unclear results; the compound was inactive in the other large screens; ! = a repeat was not active.

COc1ccc(OCC(=O)Nc2ccc(-c3nc4cc(C(C)C)ccc4o3)cc2)cc1	TEAD-YAP inh 47.9
CN(C)c1nc(OCC(=O)Nc2ccc(Cl)cc2)nc(N(C)C)n1	none
CCc1n[nH]c(=S)n1/N=C/c1ccc(F)cc1	none
CC(=O)Nc1nc(-c2ccc3c(c2)NC(=O)CO3)cs1	TEAD-YAP inh 58
Cc1ccc(C)c(-c2csc(NC(=O)c3cc([N+](=O)[O-])ccc3Cl)n2)c1	TEAD-YAP inh 53.3
Cc1nn(-c2ccccc2)c(Cl)c1CNCCCOC(C)C	none
O=C1OC2C=CC=CC2C=C1C(=O)N1CCSC1c1ccc2c3c(cccc13)CC2 (stereo not given)	none
COc1cccc(-c2cnc3ccc(NC4CCOCC4)nn23)c1	TEAD-YAP inh 57
O=C(CNc1cccc2ccccc12)N/N=C/c1cc(Br)ccc1O	TEAD-YAP inh 34
COC(=O)C1=C(C)NC2=C(C(=O)c3ccccc32)C1c1cc(Cl)c(OC)c(OC)c1 (stereo not given)	TEAD-YAP inh 60.6
N#Cc1ccccc1NC(=O)Cn1ncc(Cl)c(Cl)c1=O	TEAD-YAP inh 55
COC(=O)c1ccc(S(=O)(=O)N2CCCc3ccccc32)cc1	TEAD-YAP inh 62
COc1ccc(/C=C/C(=O)Nc2ncc(Cc3ccccc3)s2)cc1	none
O=C(Nc1ccc2[nH]ncc2c1)c1ccc(O[C@H]2CCNC2)nc1	none
Cc1cnc(Nc2ccncc2)nc1Nc1ccccc1	TEAD-YAP inh 49.0
CN1CCN(C(c2cccs2)c2ccc3cccnc3c2O)CC1 (stereo not given)	TEAD-YAP inh 88
O=[N+]([O-])c1ccc(N/N=C/C2CC3CC2C(C(F)(F)F)C3)c([N+](=O)[O-])c1 (stereo not given)	none
CCOC(=O)C1(CCSC)NC(c2cccs2)C2C(=O)N(CC)C(=O)C21 (stereo not given)	TEAD-YAP inh 32.2
O=C(Nc1ccc2c(c1)CN(C(=O)c1csnn1)CC2)c1ccc(C(F)(F)F)cc1	TEAD-YAP inh 33
CCCCCn1c(=N)c(S(=O)(=O)c2ccc(C)cc2)cc2c(=O)n3ccccc3nc21	none
COc1ccc(CNS(=O)(=O)c2ccc(F)c(C(=O)Nc3cccc(Cl)c3)c2)cc1	none
COCCn1nnnc1C(c1cc2cccc(C)c2[nH]c1=O)N1CCCCCC1 (stereo not given)	none
CC(C)Cc1ccc(-c2cc(C(=O)N/N=C/c3ccncc3)[nH]n2)cc1	TEAD-YAP inh 45.3
CCOc1ccc(C(=O)NC(=S)Nc2cccnc2)cc1[N+](=O)[O-]	none
Cc1ccc2nc(-c3ccc(O)cc3)oc2c1	TEAD-YAP inh 98
CCOc1cc(CN2CCN(Cc3ccccc3OC)CC2)ccc1OC	none
Cc1cc(C2C(C#N)=C(N)N(N(C)C)C3=C2C(=O)CC(c2ccccc2)C3)c(C)s1 (stereo not given)	TEAD-YAP inh 55.4
CCOc1ccc(NC(=O)CCCc2nc(-c3ccc(C)cc3)no2)cc1	none
O=C1N=C(N2CCOCC2)S/C1=C\c1c(Cl)cccc1Cl	none
COc1ccc(S(=O)(=O)N(CC(=O)Nc2cc(C)cc(C)c2)c2ccc(C)cc2)cc1	none
CC(=O)Nc1ccc(-c2cn3ccccc3n2)cc1	TEAD-YAP inh 39
CSc1ccccc1C(=O)Nc1nc2cc(C)cc(C)c2s1	none
COc1ccc(C(C[N+](=O)[O-])c2c(C)[nH]c3ccccc23)c(OC)c1 (stereo not given)	none
Clc1ccc(-c2cn3c(n2)sc2ccccc23)cc1	FBW7 activator 2.7
O=C(c1cccc(I)c1)N1CCCc2ccccc21	FBW7 activator 2.3
Nc1cccc(F)c1Nc1ccc2c(cnn2-c2cccc(C(=O)NCCN3CCOCC3)c2)c1	TEAD-YAP inh 79
COC(=O)c1ccc(N2CCCCCC2)c(NS(=O)(=O)c2ccc(OC)cc2)c1	TEAD-YAP inh 57
Cc1nc2nc(CNC(=O)OC(C)(C)C)nn2c(C)c1CCC(=O)NCc1ccccc1	none
Cc1cc(O)cc(O)c1/C=N/NC(=O)c1ccc2c(c1)OCCO2	TEAD-YAP inh 56
O=C1CCCC2=C1C(c1cccc(F)c1Br)n1c(nc3ccccc31)N2 (stereo not given)	TEAD-YAP inh 36
CCCNC(=O)c1ccc(CN(c2ccccc2)S(C)(=O)=O)cc1	none
CCN(CC)c1ccc2c(c1)OC(N)=C(C#N)C2c1cccs1 (stereo not given)	TEAD-YAP inh 53
O=C(NC1CC1)c1ccc(-c2nc(NC3CC3)c3ncn(-c4ccccc4)c3n2)cc1	TEAD-YAP inh 33
CN1CCCC(Oc2ccnc(C(=O)Nc3ccc4[nH]ncc4c3)c2)C1 (stereo not given)	TEAD-YAP inh 45
CCCOc1ccc(C2NC(=O)NC(C)=C2C(=O)OC(C(F)(F)F)C(F)(F)F)cc1 (stereo not given)	FBW7 activator 2.1
Cc1ccc(N(CCC#N)C(=O)CCl)cc1	TEAD-YAP inh 77
CCN(CC)S(=O)(=O)c1ccc(C(=O)Nc2nc3c(OC)cccc3s2)cc1	none
O=C(N/N=C\c1ccc(F)cc1)c1ccccn1	none
O=C(c1cnn2c1NC(c1cccs1)CC2C(F)(F)F)N1CCN(C(c2ccccc2)c2ccccc2)CC1 (stereo not given)	none
O=C(Nc1ccc2[nH]ncc2c1)c1ccc(OC2CCOCC2)nc1	TEAD-YAP inh 47.6
COc1ccc(CC(=O)c2ccc(O)cc2O)cc1	TEAD-YAP inh 34.1!
O=C(Nc1ccc([N+](=O)[O-])cc1Cl)c1cc2ncc(Br)cn2n1	none
O=C(CCC(=O)c1ccc(Br)cc1)Nc1cccnc1	none
CS(=O)(=O)N1CCc2cc(C(=O)N3CCCC3c3nc4ccccc4[nH]3)ccc21 (stereo not given)	none
COc1cc(NC(=O)c2csc(N3CCN(Cc4ccc5c(c4)OCO5)CC3)n2)cc(OC)c1OC	TEAD-YAP inh 41
CC(C)c1ccc(C2Nc3ccccc3C(=O)N2c2ccc(C(C)C)cc2)cc1 (stereo not given)	none
CCOc1ccccc1N(C)C(=O)c1nn(-c2ccc(OC)cc2)c(=O)c2ccccc12	none
Cc1cc(/C=c2/sc3nc4ccccc4n3c2=O)c(C)n1-c1ccc(Cl)c(Cl)c1	none
COc1cccc(CNC(=O)CNC(=S)N(Cc2cccs2)C2CCCCC2)c1	none
O=C(NC1CCCCC1)C(c1ccncc1)N(C(=O)C(F)(F)F)C1CC1 (stereo not given)	none
Cc1ccc2c(c1)Oc1ccc(NC(=O)CCCl)cc1C(=O)N2	TEAD-YAP inh 33
COc1ccccc1-n1cc(CN2CCN3C(=O)[C@H](Cc4c[nH]c5ccccc45)NC(=O)[C@H]3C2)cn1	none
Cc1nn(-c2ccccc2)c(Cl)c1/C=N/Nc1ncnc(N)c1[N+](=O)[O-]	TEAD-YAP inh 32
COc1cc(/C=C2\C(=O)ON=C2C)cc(Cl)c1OC(C)C	MITF primary 75
CCC(=O)Nc1ccc2c(c1)C(=O)N(C1CCCCC1)C2=O	none
CC(O)CNCc1cccc(S(=O)(=O)N(C)C)c1 (stereo not given)	none

Assay outcomes from PubChem BioAssay.
